The results in this text go back to PMC4336329 (PLoS ONE, 2015).

The whole screen tested about 310,000 compounds, of which about 14,000 (4.5%) showed an effect of 50% or more. The effect is printed as a negative number. This is one part of a sample in which strong results are shown more often than they occur.
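Note: peak tail current of the secondary pulse compared with the same well before compound.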

Sequence of human ether-à-go-go-related gene (hERG) potassium channel (Q12809 whole entry, looked up): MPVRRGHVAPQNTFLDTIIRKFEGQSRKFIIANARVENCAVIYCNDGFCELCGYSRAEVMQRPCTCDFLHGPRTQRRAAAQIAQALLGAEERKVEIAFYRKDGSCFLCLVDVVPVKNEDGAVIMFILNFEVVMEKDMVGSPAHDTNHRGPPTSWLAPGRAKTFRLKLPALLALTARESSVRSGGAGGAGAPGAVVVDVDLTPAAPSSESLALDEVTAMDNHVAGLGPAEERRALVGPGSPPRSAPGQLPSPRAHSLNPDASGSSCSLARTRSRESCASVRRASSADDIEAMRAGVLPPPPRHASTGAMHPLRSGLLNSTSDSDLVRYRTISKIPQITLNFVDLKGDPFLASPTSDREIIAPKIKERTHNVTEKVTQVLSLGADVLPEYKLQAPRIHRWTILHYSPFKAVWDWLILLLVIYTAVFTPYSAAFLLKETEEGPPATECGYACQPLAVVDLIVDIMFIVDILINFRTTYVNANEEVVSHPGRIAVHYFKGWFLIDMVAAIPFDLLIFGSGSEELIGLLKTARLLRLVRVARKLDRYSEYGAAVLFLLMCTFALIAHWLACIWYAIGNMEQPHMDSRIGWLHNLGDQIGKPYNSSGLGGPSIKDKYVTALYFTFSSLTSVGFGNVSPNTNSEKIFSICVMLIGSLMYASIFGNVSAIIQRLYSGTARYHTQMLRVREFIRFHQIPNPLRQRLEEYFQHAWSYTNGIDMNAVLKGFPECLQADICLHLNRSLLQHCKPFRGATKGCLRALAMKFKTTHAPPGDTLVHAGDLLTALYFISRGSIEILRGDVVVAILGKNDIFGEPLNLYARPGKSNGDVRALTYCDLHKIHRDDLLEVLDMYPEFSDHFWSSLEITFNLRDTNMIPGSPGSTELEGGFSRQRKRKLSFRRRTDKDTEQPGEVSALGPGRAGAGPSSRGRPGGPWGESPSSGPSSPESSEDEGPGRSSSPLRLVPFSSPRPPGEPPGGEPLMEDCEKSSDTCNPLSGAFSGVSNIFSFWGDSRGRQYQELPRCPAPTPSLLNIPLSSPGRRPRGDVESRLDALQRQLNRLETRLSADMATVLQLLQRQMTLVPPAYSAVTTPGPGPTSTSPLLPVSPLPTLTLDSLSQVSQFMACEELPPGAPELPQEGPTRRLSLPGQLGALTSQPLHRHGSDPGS

This assay concerns the target human ether-à-go-go-related gene (hERG) potassium channel (human, UniProt Q12809). In words: primary screen, population patch clamp on CHO cells stably expressing hERG; higher = less effect of the substance.
Consider `Cc1ncc(CN2CCC(N3CCC(C(=O)N4CCCC4)CC3)CC2)s1`, for which the “hERG current change (%, negative = inhibition) at 10uM” value was -18.1%.

For the compound `COC(=O)c1ccc(/C=C/c2c(-c3ccc(OC)cc3)oc3ccccc23)cc1`, the “hERG current change (%, negative = inhibition) at 10uM” value is reported as 7.39%.

Turning to `CCC(CO)Nc1nc(CN2CCCCC2)nc2scc(-c3ccccc3)c12` (stereo not drawn), the “hERG current change (%, negative = inhibition) at 10uM” value was -68.2%.

Take `CCC1(C)Cc2nc3[nH]c(=S)n(-c4ccccc4C)c(=O)c3cc2CO1` (stereo not drawn): the “hERG current change (%, negative = inhibition) at 10uM” value amounted to 4.44%.

For `CC(=O)c1ccc(-n2nnnc2SCC(=O)Nc2cccc(NC(=O)c3ccco3)c2)cc1`, the “hERG current change (%, negative = inhibition) at 10uM” value was 6.89%.

`O=C(O)c1ccccc1NCCO`: the “hERG current change (%, negative = inhibition) at 10uM” value is 33.8%.

On to `COc1ccc(/C=N\NC(=O)c2ccc(=O)[nH]n2)cc1O`, for which the “hERG current change (%, negative = inhibition) at 10uM” value is given as 18.4%.

On to `O=C(O)COCc1nc2ccccc2s1`, for which the “hERG current change (%, negative = inhibition) at 10uM” value is -7.92%.

Turning to `CCc1cccc2c(C(=O)C(NCCCOC)c3ccccc3)c[nH]c12` (stereo not drawn), the “hERG current change (%, negative = inhibition) at 10uM” value stood at 2.05%.

Consider `C=CS(=O)(=O)c1ccc(Oc2ccc(S(=O)(=O)C=C)cc2)cc1`, for which the “hERG current change (%, negative = inhibition) at 10uM” value is -64.3%.

`Cc1ccccc1C(=O)NNC(=O)Nc1ccccc1`: the “hERG current change (%, negative = inhibition) at 10uM” value is given as 11.6%.

Turning to `O=c1c2ccccc2nc(SCc2ccccc2)n1Cc1ccco1`, the “hERG current change (%, negative = inhibition) at 10uM” value is 1.3%.

Take `CCC(CC)C(=O)Nc1ccc(Nc2ccccc2)cc1`: the “hERG current change (%, negative = inhibition) at 10uM” value is reported as 8.32%.

For `CC1CCCN(Cc2cnc(Cl)s2)C1` (stereo not drawn), the “hERG current change (%, negative = inhibition) at 10uM” value was 13%.

In the case of `CO/N=C/CC(=O)Nc1ccc(F)cc1F`, the “hERG current change (%, negative = inhibition) at 10uM” value is recorded as 13.3%.

`Nc1c(C(=O)NCCN2CCOCC2)c2nc3ccccc3nc2n1-c1ccccc1`: the “hERG current change (%, negative = inhibition) at 10uM” value was -52%.

In the case of `Cc1ccc2c(c1)N(Cc1cccc(C#N)c1)C=NS2(=O)=O`, the “hERG current change (%, negative = inhibition) at 10uM” value is recorded as 9.38%.

With `CCCN(Cc1nnc(-c2ccccc2Cl)o1)C(=O)c1cccc(S(=O)(=O)N2CCOCC2)c1`, the “hERG current change (%, negative = inhibition) at 10uM” value worked out at -6.05%.

Consider `CCOc1ncnc2c1sc1nc(C)cc(C)c12`, for which the “hERG current change (%, negative = inhibition) at 10uM” value is 16%.

As for `Cc1ccc(S(=O)(=O)NCCC(=O)NC2CCCCC2C)cc1` (stereo not drawn), the “hERG current change (%, negative = inhibition) at 10uM” value is reported as 3.4%.

With `COc1ccccc1CN1C[C@@H]2C[C@@H](c3ccccc3OC)N3CCC[C@@]23C1=O`, the “hERG current change (%, negative = inhibition) at 10uM” value turned out to be -14%.

For the compound `CCCCCCCN1CCC(=O)N([C@H](CO)c2ccccc2)CC1`, the “hERG current change (%, negative = inhibition) at 10uM” value is given as -63.7%.

Turning to `CCCOc1ccc(C2=CSC3=NCCN23)cc1.Cl`, the “hERG current change (%, negative = inhibition) at 10uM” value is -28.3%.

Regarding `CC(=O)Nc1ccc(NCc2cccs2)cc1`, the “hERG current change (%, negative = inhibition) at 10uM” value is 6.07%.
